Only a selection was taken, and hits are over-represented in it overall.
Mac1 fbg enh – CD11b/CD18-fibrinogen binding enhancement; P05107+P11215; 93,000 tested, 0.07% active; K562 CD11b/CD18 adhesion to fibrinogen, ATPlite luminescence; activation, % at 10 µM; AID 1499;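 active = 10 µM primary screen giving 50% or more activity, confirmed by 40% or more on retest at that dose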
Target sequence (P05107 whole entry, looked up, other chains not shown): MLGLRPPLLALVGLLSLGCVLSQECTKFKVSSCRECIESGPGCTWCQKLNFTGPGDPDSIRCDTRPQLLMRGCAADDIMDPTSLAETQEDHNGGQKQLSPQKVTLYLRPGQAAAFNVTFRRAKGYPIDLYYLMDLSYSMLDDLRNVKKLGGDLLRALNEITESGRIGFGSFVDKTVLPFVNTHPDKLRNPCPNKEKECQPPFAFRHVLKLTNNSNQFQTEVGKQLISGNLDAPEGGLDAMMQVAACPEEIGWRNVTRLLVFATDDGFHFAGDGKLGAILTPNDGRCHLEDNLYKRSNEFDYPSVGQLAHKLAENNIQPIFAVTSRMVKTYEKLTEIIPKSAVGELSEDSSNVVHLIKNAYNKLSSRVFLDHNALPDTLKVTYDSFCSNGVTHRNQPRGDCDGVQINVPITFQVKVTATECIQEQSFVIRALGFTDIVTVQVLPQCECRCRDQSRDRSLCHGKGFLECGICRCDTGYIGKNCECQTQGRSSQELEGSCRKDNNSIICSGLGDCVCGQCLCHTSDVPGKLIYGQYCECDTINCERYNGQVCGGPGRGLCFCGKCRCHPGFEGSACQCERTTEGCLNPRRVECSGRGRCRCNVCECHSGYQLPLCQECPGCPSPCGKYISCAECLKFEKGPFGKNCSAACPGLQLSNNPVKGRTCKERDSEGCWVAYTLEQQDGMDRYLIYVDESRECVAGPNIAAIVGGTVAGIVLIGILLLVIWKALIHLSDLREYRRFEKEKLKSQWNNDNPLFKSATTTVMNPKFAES
Cav32 inh – human Cav3.2 channel inhibition, primary screen. O95180. Cav3.2-expressing cells, Fluo-4 calcium fluorescence FDSS; stronger effect = lower value. B-score at 10 µM. 100,000 tested, 4% active;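 active = single-dose well whose peak fluorescence ratio is a statistical outlier from its plate by either plate-standardised score or position-corrected B-score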
Mac1 fbg inh – CD11b/CD18-fibrinogen binding inhibition | 93,000 tested, 0.54% active | AID 1497 | K562 CD11b/CD18 adhesion to fibrinogen, ATPlite luminescence; Mn2+ added to activate the integrin | inhibition, % at 10 µM;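 active = primary inhibition of 50% or more at 10 µM, then 40% or more on retest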
E coli WT exp – blocks growth of wild type E. coli BW25113. OD600 absorbance. 98,000 tested, 0.15% active. growth inhibition, % at 100 µM;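 active = growth inhibition above about 50% at one test dose, limit read from the data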;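 note: growth measured after 20 h incubation at 37 °C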
* hit, by the source's call.

Screening CC(C)OC(=O)c1c(N)n(CC2CCCO2)c2nc3ccccc3nc12 (centres undefined) returned Mac1 fbg enh 4.1, Cav32 inh 0.471, Mac1 fbg inh -5.6 and E coli WT exp 2.0.
`CCCCC/C(=N\O)c1c[nH]c2ccccc12` gave Cav32 inh -4.6* and E coli WT exp 33.0.
`CCN(CC)c1ccc(N=Cc2c(O)n(Cc3ccccc3)c(=O)[nH]c2=O)cc1` gave Mac1 fbg enh -1.8, Cav32 inh -4.35*, Mac1 fbg inh -13.3 and E coli WT exp -14.0.
CCN(c1ccc(C(O)(C(=O)OC)C(F)(F)F)cc1)S(=O)(=O)c1ccccc1 (centres undefined) was read as Mac1 fbg enh -1.4, Cav32 inh -2.91*, Mac1 fbg inh -6.8 and E coli WT exp 0.0.
Screening CN(C)c1ccc(NC(=O)CN2C(=O)CN=C(c3ccccc3)c3cc(Cl)ccc32)cc1 returned Mac1 fbg enh 2.1, Cav32 inh -8.87*, Mac1 fbg inh -8.3 and E coli WT exp -8.0.
CCC(=NCCOc1ccc(Cl)cc1)c1c(O)n(C)c(=O)n(C)c1=O was read as Mac1 fbg enh -10.8, Mac1 fbg inh 94.3 and E coli WT exp -2.0.
CCn1c(O)c(C=Nc2ccc(N3CCOCC3)c(Br)c2)c(=O)n(CC)c1=S was read as Mac1 fbg enh -0.4, Mac1 fbg inh 2.9 and E coli WT exp -5.0.
Screening CCCCCCCSc1cc(OC)c(CCNC)cc1OC returned Mac1 fbg enh -1.4, Cav32 inh 0.397, Mac1 fbg inh 36.8 and E coli WT exp 76.0*.
For Cc1ccccc1OCCN=Cc1c(O)n(C)c(=O)n(C)c1=O the results were Mac1 fbg enh -1.0, Mac1 fbg inh 11.2 and E coli WT exp 7.0.
Nc1c(C(=O)OC2CCCCC2)c2nc3ccccc3nc2n1CC1CCCO1 (centres undefined) was read as Mac1 fbg enh 3.5, Mac1 fbg inh -8.8 and E coli WT exp 3.0.
`COCCCNC(=O)c1c(NC(=O)c2ccccc2)n(Cc2ccccc2)c2nc3ccccc3nc12` gave Cav32 inh -5.69*.
CCCNC(=O)c1c(N)n(CC2CCCO2)c2nc3ccccc3nc12 (centres undefined) was read as Mac1 fbg enh 0.8, Cav32 inh -6.16*, Mac1 fbg inh 14.9 and E coli WT exp 12.0.
O=C(CNC(=O)OCc1ccccc1)Nc1ccc(Br)cc1C(=O)c1ccccc1 was read as Mac1 fbg enh 4.7, Cav32 inh -5.89*, Mac1 fbg inh -5.3 and E coli WT exp -8.0.
`CN1C(=O)C(=Cc2ccc(N3CCCCC3)o2)C(=O)N(C)C1=S` gave Cav32 inh -6.71* and E coli WT exp -13.0.
O=C(CNC(=O)c1ccccc1Cl)Nc1ccc(Br)cc1C(=O)c1ccccc1 was read as Mac1 fbg enh 1.6 and Mac1 fbg inh 18.9.
Screening OC(c1ccc(F)cc1)(c1ccc(F)cc1)[C@@H]1CCCN1 returned Mac1 fbg enh -4.9, Mac1 fbg inh -4.7 and E coli WT exp 10.0.
For O=c1c2ccccc2nc(N2CCCC2)n1-c1ccc(Cl)cc1 the results were Cav32 inh -4.58* and E coli WT exp -3.0.
`CCn1c(O)c(C=Nc2ccc(N3CCOCC3)cc2)c(=O)n(CC)c1=S` gave Mac1 fbg enh 5.8, Cav32 inh -4.48*, Mac1 fbg inh 7.7 and E coli WT exp -3.0.
For Cc1ccc(NC(=O)CN2C(=O)CN=C(c3ccccc3)c3cc(Cl)ccc32)cc1 the results were Mac1 fbg enh -0.7, Cav32 inh -6.68*, Mac1 fbg inh -7.8 and E coli WT exp -9.0.
For COc1ccc(-n2c(SC)nc3ccccc3c2=O)cc1 the results were Mac1 fbg enh 1.5, Cav32 inh -0.725, Mac1 fbg inh -13.3 and E coli WT exp -13.0.
`Clc1cnc(Oc2ccc(Oc3ncc(Cl)cc3Cl)cc2)c(Cl)c1` gave Mac1 fbg enh 9.8, Cav32 inh -1.21, Mac1 fbg inh -32.7 and E coli WT exp -19.0.
Screening O=C(CN1CC(c2ccccc2)CC1=O)Nc1ccccc1 (centres undefined) returned Cav32 inh -0.15 and E coli WT exp -4.0.
For COC(=O)C1=C(c2ccc(S(C)(=O)=O)cc2)C[C@@H]2CC[C@H]1N2C(=O)NCC1CC1 the results were Cav32 inh 0.414.
Screening CCC(C)C1N=C(c2ccccc2)c2cc(Cl)ccc2N(CC(=O)NCc2ccco2)C1=O (centres undefined) returned Mac1 fbg enh 3.4, Cav32 inh 0.633, Mac1 fbg inh 2.7 and E coli WT exp -4.0.
Screening Cn1c2ccccc2c2c(C(=O)N3CCC4(CC3)OCCO4)cn(C3CCCCC3)c(=O)c21 returned Mac1 fbg enh -1.2, Cav32 inh -5.05*, Mac1 fbg inh -35.8 and E coli WT exp 3.0.
For CC(C)OCCCNC(=O)c1c(N)n(CC2CCCO2)c2nc3ccccc3nc12 (centres undefined) the results were Cav32 inh -4.48* and E coli WT exp -1.0.
For CCOC(=O)C(O)(c1ccc(N(CC)S(=O)(=O)c2ccccc2)cc1)C(F)(F)F (centres undefined) the results were Mac1 fbg enh -1.8, Cav32 inh -5.14*, Mac1 fbg inh -11.6 and E coli WT exp -2.0.
Screening CN(C)c1ccc(NC(=O)CN2C(=O)CN=C(c3ccccc3)c3ccccc32)cc1 returned Mac1 fbg enh 1.8, Cav32 inh -5.04*, Mac1 fbg inh 5.5 and E coli WT exp -11.0.
For CCOc1cccc(OCC)c2c(C)[n+](CC3CCCO3)c(C)c1-2 (centres undefined) the results were Mac1 fbg enh -1.4, Mac1 fbg inh 20.7 and E coli WT exp 7.0.
Screening COC(=O)c1c(C)[nH]c(C(=O)C(Cc2ccccc2)N(C)C)c1C (centres undefined) returned Mac1 fbg enh 5.8, Cav32 inh 0.392, Mac1 fbg inh -20.9 and E coli WT exp -4.0.
`O=C(CNC(=O)c1ccccc1)Nc1ccc(Br)cc1C(=O)c1ccccc1` gave Mac1 fbg enh -2.0, Cav32 inh -6.95*, Mac1 fbg inh -1.9 and E coli WT exp 1.0.
CCOC(=O)N(CC)c1ccc(C(O)(C(=O)OCC)C(F)(F)F)cc1 (centres undefined) was read as Mac1 fbg enh -4.6, Cav32 inh -1.26, Mac1 fbg inh -8.0 and E coli WT exp 1.0.
For NCCc1c[nH]c2ccccc12 the results were Cav32 inh 0.932.
For C/C=C1\CN2[C@H]3C[C@@]45c6ccccc6N(C)[C@H]4[C@@H]2CC1C3[C@H]5O (some centres undefined) the results were Cav32 inh -4.6*.
`CC(C)[C@@]1(NC(=O)[C@@H]2C[C@@H]3c4cccc5[nH]cc(c45)C[C@H]3N(C)C2)O[C@@]2(O)[C@@H]3CCCN3C(=O)[C@H](Cc3ccccc3)N2C1=O` gave Cav32 inh -5.39*.
`CCC(=NCCc1c[nH]c2ccccc12)c1c(O)n(C)c(=O)n(C)c1=O` gave Mac1 fbg enh -5.1, Cav32 inh -2.59, Mac1 fbg inh 78.6* and E coli WT exp -3.0.
OC(c1ccccc1)(c1ccccc1)C1CCNCC1 was read as Mac1 fbg enh -2.8, Cav32 inh -5*, Mac1 fbg inh 9.3 and E coli WT exp 6.0.
